Measured values from PubChem BioAssay AID720517 (National Center for Advancing Translational Sciences (NCATS), 2013).
Inconclusive results are not listed. Values without a mark were called inactive. Calls come from the whole dose curve; as a rule, active = well fitted activation curve with a large enough effect; inconclusive = small, poorly fitted or top-dose-only effect; inactive = flat fitted curve, though single readings scatter.

Test: qHTS for Inhibitors of Cell Surface uPA Generation: FP59 Counterscreen for Cherry-picked Compounds; note: 0% is about no effect
Details: FP59 anthrax toxin cytotoxicity counterscreen, cells; series mostly up to 115 µM; activity (protection from FP59): at the top concentration

Row | Structure (SMILES) | activity (protection from FP59)
1 | COc1ccccc1CNC(=O)CCCn1nc(C)c2c(C)n(-c3ccccc3)nc2c1=O | -1.42%
2 | O=C(NNC(=O)C1CC(c2cccs2)=NO1)Nc1ccccc1 (stereo not given) | -1.35%
3 | COc1ccc(N2CCN(C(=O)COc3ccc4c(C)c(C)c(=O)oc4c3C)CC2)cc1 | -1.36%
4 | CC(C)N1CCc2c(sc(NC(=O)CCc3ccccc3)c2C(N)=O)C1 | -1.46%
5 | COc1cc(C(=O)Nc2nnc(C)s2)cc(OC)c1OC | -1.5%
6 | Cn1nc(C(C)(C)C)c([N+](=O)[O-])c1C(=O)N1CCOCC1 | -1.4%
7 | CCCNC(=O)COc1coc(CN2CCN(c3ccccc3OC)CC2)cc1=O | -1.39%
8 | O=C(c1cc2cc([N+](=O)[O-])ccc2s1)N1CCOCC1 | -1.5%
9 | C[C@H]1CN([C@@H](C)CO)C(=O)c2cccc(NC(=O)c3cnccn3)c2O[C@@H]1CN(C)S(=O)(=O)c1ccc(F)cc1 | -0.99%
10 | CCCCNc1c(-c2ccc(-c3cccc(Cl)c3)cc2)nc2ccccn12 | -1.44%
11 | O=C(NCCCn1cccn1)C1CCC(=O)N(Cc2ccccc2F)C1 (stereo not given) | -1.39%
12 | Cc1cc(SCc2ccc(Cl)cc2)nc(=O)[nH]1 | -1.42%
13 | CCCCn1c(N)c(N(Cc2ccccc2OC)C(=O)COc2ccc(C)cc2)c(=O)[nH]c1=O | -1.37%
14 | O=C(C[C@@H]1C/C=C\C[C@H](Cc2ccc(F)cc2)C(=O)OC[C@H]2CCCN2C1=O)N[C@H](CO)Cc1ccccc1 | -1.53%
15 | COc1cc(/C=N/NC(=O)c2ccncc2)ccc1O | -1.39%
16 | COc1cccc(CN(C)C(=O)c2cc(S(=O)(=O)N3CCCC3)ccc2C)c1OC | -1.14%
17 | C[C@H](CO)N1C[C@H](C)[C@@H](CN(C)C(=O)Nc2ccccc2)Oc2c(NS(=O)(=O)c3ccccc3)cccc2C1=O | -1.23%
18 | O=C(NCc1ccc2c(c1)OCO2)c1ccccn1 | 0.0685%
19 | COCCN(C(=O)c1ccccc1OC)c1nnc(C)s1 | -1.25%
20 | CC(=O)Oc1ccc(OC(C)=O)c(SCCCCCCl)c1 | -1.46%

Row | Structure (SMILES) | activity (protection from FP59)
21 | CC1CCCN(C(=O)c2ccc(-c3ccccc3Cl)o2)C1 (stereo not given) | -1.48%
22 | CC(C)N1CCc2c(sc(NC(=O)Cc3ccccc3)c2C(N)=O)C1 | -1.41%
23 | CCOc1ccccc1N(CC(=O)Nc1ccc(OC)cc1)S(=O)(=O)c1ccccc1 | 7.21%
24 | Cc1cc(NC(=O)COc2cccc([N+](=O)[O-])c2)no1 | -1.44%
25 | O=C(NCCOc1ccc(F)cc1)C1CCN(S(=O)(=O)c2ccccc2)CC1 | -1.44%
26 | CCOc1cc(S(=O)(=O)NC2CC(C)(C)NC(C)(C)C2)ccc1Cl | 0.125%
27 | Cc1ccc(-c2nc(CS(=O)(=O)CC(=O)NCc3cccc(F)c3)c(C)o2)cc1 | -1.37%
28 | CCc1cc(CC)c(/C=N/NC(N)=O)c(CC)c1 | -1.38%
29 | O=C(NCCCn1ccnc1)C(=O)NCC(c1cccnc1)N1CCN(c2ccc(F)cc2)CC1 (stereo not given) | 0.365%
30 | COC(=O)c1ccccc1NC(=O)Nc1nnc(N2CCCCC2C)s1 (stereo not given) | 12.4%
31 | O=C(Nc1c(C(=O)O)oc2ccc(Br)cc12)c1ccccc1 | -0.512%
32 | Cc1cc(=O)[nH]c(=S)[nH]1 | -1.48%
33 | CCOC(=O)C1CCCN(CC(=O)Nc2ccc(C(=O)Nc3ccccc3OC)cc2)C1 (stereo not given) | 0.429%
34 | CCC(COC)NC(=O)CCc1nnc(Cc2c[nH]c3ccccc23)o1 (stereo not given) | -1.37%
35 | COc1ccc([C@H]2[C@H](C(=O)OC(C)(C)C)N3N=Cc4ccccc4C3C23C(=O)c2ccccc2C3=O)cc1OC (stereo not given in full) | 5.17%
36 | CN1CCN(c2ccc(S(=O)(=O)N3CCOCC3)cc2NC(=O)CSCc2ccccc2)CC1 | 1.22%
37 | CC1(C)CC2(CC(c3ccccc3)Oc3cc(O)ccc32)NC(=S)N1 (stereo not given) | -0.346%
38 | O=C(CNS(=O)(=O)c1ccc(F)cc1)Nc1ccccc1 | -1.19%
39 | O=C(CSc1nnnn1-c1cccc(F)c1)Nc1nc2ccccc2s1 | -1.19%
40 | Cc1cc2[nH]c(=O)c(=O)[nH]c2cc1S(=O)(=O)NC1CCC(C)CC1 (stereo not given) | -1.23%
